# Assay results from PubChem BioAssay (NCI).
# About 79,000 compounds went through this panel and 15% of them were active in at least one assay; those are over-represented in the sample as a whole. Unmarked numbers belong to inactive results. Activity calls are given as the source filed them. Cut-off read from the data, not from the text of the source: active = growth inhibition above about 70%; inactive = the rest.
# Key:
# [1] = NCI Yeast Anticancer Drug Screen. Data for the rad50 strain (AID 155);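 note: 0% = growth of vehicle-only cultures of the same strain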; settings: S. cerevisiae rad50 strain growth inhibition, hits give high values
# How it was run: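 Yeast carrying a defined DNA repair defect were exposed to test compounds, and growth was compared with vehicle-treated controls to give percent inhibition.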
# [2] = NCI Yeast Anticancer Drug Screen. Data for the mec2-1 strain (AID 157); settings: S. cerevisiae mec2-1 strain, hits give high values
# How it was run: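 Strain: mec2-1 (DNA repair/cell cycle alteration). Compound exposure, then growth measured; inhibition expressed relative to vehicle.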
# [3] = NCI Yeast Anticancer Drug Screen. Data for the sgs1 mgt1 strain (AID 161);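 note: 0% = growth of cultures given vehicle only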; settings: S. cerevisiae sgs1 mgt1 strain, hits give high values
# How it was run: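 Test agents were incubated with a DNA-repair-mutant yeast strain. Growth was then read and compared against vehicle-treated controls.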
# [4] = NCI Yeast Anticancer Drug Screen. Data for the cln2 rad14 strain (AID 165);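 note: 0% = growth equal to vehicle treated cultures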; settings: S. cerevisiae cln2 rad14 strain, hits give high values
# How it was run: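 Compounds are applied to the cln2 rad14 yeast strain, and growth is then compared with that of vehicle-treated cultures to give inhibition.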
# [5] = NCI Yeast Anticancer Drug Screen. Data for the bub3 strain (AID 167); settings: S. cerevisiae bub3 mutant strain, hits give high values
# How it was run: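 Compounds were applied to a genetically altered yeast strain carrying a cell-cycle control defect. Growth inhibition was scored against vehicle-treated controls.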
# [6] = NCI Yeast Anticancer Drug Screen. Data for the mlh1 rad18 strain (AID 175); settings: S. cerevisiae mlh1 rad18 strain growth inhibition, hits give high values
# How it was run: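 Read-out is yeast growth inhibition, calculated against vehicle-only controls. The compound was applied to a strain engineered with DNA damage repair alterations.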
# [7] = at 5.0 µM (retest, dose inferred, filed as 0.5)
# [8] = at 50.0 µM (retest, dose inferred, filed as 5.0)
Compound,"growth inhibition [1, 7] [%]","growth inhibition [1, 8]",growth inhibition ([1]; at 50.0 µM),"growth inhibition [2, 7] [%]","growth inhibition [2, 8]",growth inhibition ([2]; at 50.0 µM) [%],"growth inhibition [3, 7] [%]","growth inhibition [3, 8]",growth inhibition ([3]; at 50.0 µM),"growth inhibition [4, 7] [%]","growth inhibition [4, 8]",growth inhibition ([4]; at 50.0 µM),"growth inhibition [5, 7] [%]","growth inhibition [5, 8]",growth inhibition ([5]; at 50.0 µM),"growth inhibition [6, 7] [%]","growth inhibition [6, 8]",growth inhibition ([6]; at 50.0 µM)
O=C1CCC(O)N1CN1C(=O)CCC1O (configuration not stated),-4,1%,36.1%,-4,-17%,18.4,9,-3%,22.9%,-17,10%,20.8%,18,-4%,22.1%,-6,-10%,46.5%
CCOc1nc(N)nc(C)c1N=Nc1ccc(Cl)cc1Cl,10,92% (active),72.8% (active),0,50%,16.9,5,88% (active),22.4%,15,77% (active),36.4%,5,94% (active),73.8% (active),14,97% (active),45%
Cc1ccccc1C[n+]1ccccc1Br,11,87% (active),94.3% (active),9,79% (active),60.6,12,78% (active),64.6%,-4,74% (active),32%,-12,77% (active),59.6%,15,90% (active),54.4%
COC1(OC)C(C#N)(C#N)C2(C(=O)Nc3ccccc32)C1(OC)OC (configuration not stated),11,-4%,15.4%,-12,-16%,12.2,-2,-25%,97% (active),-4,-7%,28%,-14,38%,-7.6%,10,-22%,90% (active)
CC(C)N(CCO)CC(O)Cn1cnc2c(N)ncnc21 (configuration not stated) (tested in a mixture with another compound),-17,0%,-37.5%,-9,-8%,7.75,-14,1%,-15.6%,-18,-6%,40.2%,-8,-6%,-4.65%,-8,-5%,43%
C[C@@H]1CC=C[C@@H](NC(=O)OCc2ccccc2)[C@H]1C=O,-4,30%,13.6%,-5,-2%,-7.1,-2,15%,69.3%,-8,12%,15.7%,-18,47%,5.3%,-20,40%,80.2% (active)
O=S(=O)(c1cc(Cl)ccc1Cl)N1CCc2ccccc2C1,14,3%,16.1%,-28,-13%,-25.6,-1,12%,25.6%,-1,15%,-11.4%,18,12%,5%,-17,-31%,-9.85%
Clc1ccc(-c2nnc(-c3ccccn3)o2)c(Cl)c1,4,99% (active),99.2% (active),-1,80% (active),28.1,0,99% (active),99.2% (active),-2,83% (active),92.7% (active),1,94% (active),70.1% (active),1,96% (active),99.4% (active)
CCNC1(C2c3ccccc3-c3ccccc32)c2ccccc2-c2ccccc21,13,84% (active),20%,-17,25%,11.8,4,84% (active),44.1%,-12,36%,18.5%,-4,71% (active),58.4%,30,74% (active),37%
